High-throughput results: PubChem, National Center for Advancing Translational Sciences (NCATS)
G9a inh – qHTS Assay for Inhibitors of Histone Lysine Methyltransferase G9a | Histone-lysine N-methyltransferase EHMT2 (Homo sapiens), Q96KQ7 | G9a H3K9 monomethylation, AlphaScreen, 2 h | Potency, µM (highest dose often 102 µM), without a hit: top-dose activity, negative = inhibition, actives largely listed as inhibitors | 350,000 compounds, 8.8% hits | AID 504332, 2011; note: % is set by controls: 0 for no effect and ±100 for the full control effect; nearly all actives have a fitted effect of over 75% in size
Target sequence (Q96KQ7 913-1193 limits assumed): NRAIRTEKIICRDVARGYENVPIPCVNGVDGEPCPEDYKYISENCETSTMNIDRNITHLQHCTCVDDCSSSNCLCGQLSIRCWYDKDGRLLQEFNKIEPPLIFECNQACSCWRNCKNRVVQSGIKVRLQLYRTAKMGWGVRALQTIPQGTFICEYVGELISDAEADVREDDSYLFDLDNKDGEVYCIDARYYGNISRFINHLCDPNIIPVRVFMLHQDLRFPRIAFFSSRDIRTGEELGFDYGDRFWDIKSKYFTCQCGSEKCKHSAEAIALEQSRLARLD
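Step 1: enzyme (final 20 nM) with compound, 15 min RT. Step 2: substrate peptide 500 nM and SAM 20 uM, 2 h RT. Step 3: anti-H3K9me1 antibody and AlphaScreen beads, 10 min, then plate read.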
BAZ2B inh – qHTS Assay for Inhibitors of BAZ2B; Bromodomain adjacent to zinc finger domain protein 2B (Homo sapiens), Q9UIF8; AlphaScreen BAZ2B-H3K14Ac peptide displacement; Potency, µM (titrated, usually from 114 µM), for the others: at the top dose activity change, negative = inhibition, most hits filed as inhibitors; 360,000 compounds, 4.4% hits; note: % is set by controls: 0 for no effect and ±100 for the full control effect; nearly all actives have a fitted effect of over 60% in size
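AlphaScreen displacement of biotin-H3(5-23)K14Ac peptide (50 nM final) from BAZ2B (50 nM final) in PBS pH 7.4, 0.01% Tween-20; complex preformed 30 min RT, then compounds (top 110 uM) 30 min RT, beads 20 min dark.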
HP1b binding inh – HTS for Inhibitors of HP1-beta Chromodomain Interactions with Methylated Histone Tails; 390,000 compounds, 0.56% hits; AlphaScreen HP1-beta / biotin-H3K9me3 peptide binding; Potency, µM (series often up to 114 µM), without a hit: at the highest dose activity change, negative = inhibition, hits mostly inhibitors; AID 540317, 2011; Chromobox protein homolog 1 (Homo sapiens), P83916; note: nearly all actives have a fitted effect of over 70% in size
Target sequence (P83916 whole entry, looked up): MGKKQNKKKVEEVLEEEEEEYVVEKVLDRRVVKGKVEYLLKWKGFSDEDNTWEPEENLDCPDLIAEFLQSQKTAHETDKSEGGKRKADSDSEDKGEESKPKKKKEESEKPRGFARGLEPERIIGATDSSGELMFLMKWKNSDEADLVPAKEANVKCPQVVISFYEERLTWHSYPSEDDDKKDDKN
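Compound inhibition of the preformed complex between 50 nM HP1-beta and 50 nM biotinylated H3K9me3 peptide was read by AlphaScreen. Buffer was PBS pH 7.4 with 0.01% Tween-20. Incubations ran 30 min at room temperature, with 10 ug/mL donor/acceptor beads.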
Sfp inh – qHTS Assay for Inhibitors of Bacillus subtilis Sfp phosphopantetheinyl transferase (PPTase); Potency, µM, without a hit: largest response in the series, negative = inhibition, most hits filed as inhibitors; AID 1490, 2009; 310,000 compounds, 3.5% hits; 4'-phosphopantetheinyl transferase ffp (Bacillus subtilis), Q9F4F7; Biochemical Sfp PPTase activity, qHTS;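 note: the enzyme is Sfp with the accession as filed and its product quenches rhodamine fluorescence; 0% = enzyme reaction without inhibitor and -100% = no enzyme wells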
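Fluorescence-quenching assay: 15 nM Sfp-PPTase preincubated 15 min at room temperature with compound, then 5 uM rhodamine-CoA and 12.5 uM BHQ-2-labelled YbbR peptide added. Fluorescence (ex 525/em 598 nm) read at start and after 30 min; difference gives rate.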
JMJD2A Tudor – qHTS Assay for Inhibitors of JMJD2A-Tudor Domain | Lysine-specific demethylase 4A (Homo sapiens), O75164 | AlphaScreen JMJD2A-Tudor / H3K4me3 peptide binding | Potency, µM (highest dose often 114 µM), for inactives: at the highest dose activity change, negative = inhibition, hits mostly inhibitors | 390,000 compounds, 4.4% hits; note: % is set by controls: 0 for no effect and ±100 for the full control effect; nearly all actives have a fitted effect of over 50% in size
L3MBTL1 block – qHTS Assay for the Inhibitors of L3MBTL1; Lethal(3)malignant brain tumor-like protein 1 (Homo sapiens), Q9Y468; AlphaScreen L3MBTL1–H3K9me1 peptide binding; Potency, µM (titrated, usually from 57.1 µM), inactives show at the highest dose activity, negative = inhibition, most hits filed as inhibitors; 230,000 compounds, 0.66% hits; note: % is set by controls: 0 for no effect and ±100 for the full control effect; nearly all actives have a fitted effect of over 60% in size
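L3MBTL1 (50 nM) pre-complexed 30 min with biotinylated H3(1-15)K9me1 peptide (75 nM), then compounds added for 30 min at room temperature; AlphaScreen streptavidin donor/nickel chelate acceptor beads (10 ug/mL final) read after 30 min dark incubation.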
Starred values were filed as active, the others as inactive; ? = inconclusive; nt = not tested or not shown; [ ] = another dose, or the depositor's remark. An excerpt weighted towards active compounds, which were near 12% of everything screened. Calls come from the whole dose curve; as a rule, active = well fitted curve in the direction sought with a large enough effect; inconclusive = small, poorly fitted or top-dose-only effect, or another doubt; inactive = no such curve, though single readings can be large; an effect the other way counts as inactive or inconclusive. Potency is the fitted concentration of half-maximal effect.

SMILES	G9a inh	BAZ2B inh	HP1b binding inh	Sfp inh	JMJD2A Tudor	L3MBTL1 block
Cn1cccc1/C=N/NC(=O)c1cccc(OC(F)(F)C(F)F)c1	?	?	?	1.1%	79.4µM*	-5.6%
CC(C)NC(=O)CCCn1cc([N+](=O)[O-])cn1	50.1µM*	-10.5%	31.6%	-5.5%	-16.8%	4.9%
Cn1cccc1Cc1nnc(SCC(=O)NC2CCCCC2)n1CCc1ccccc1	44.7µM*	-38.9%	24.9%	-7.0%	?	-11.1%
COc1ccc2c(CC(=O)OCC(=O)Nc3ccc(S(N)(=O)=O)cc3)coc2c1	11.1%[12.7 µM]	-9.9%	6.4%	6.3%	-31.7%	nt
CC(NC(=O)Nc1ccc(Cl)c(Cl)c1)C(c1ccccc1)N1CCOCC1 (stereo not drawn)	0.4%	-1.1%	40.9%	1.8%	-6.0%	?
CN(C)c1ccc(CN(C(=O)C2COc3ccccc3O2)C2CCS(=O)(=O)C2)cc1 (stereo not drawn)	44.7µM*	56.2µM*	-5.6%	?	?	-23.1%
COc1ccc(-c2cc(NCc3ccc(C)cc3)n3cnnc3n2)cc1	-53.0%[59 µM]	-9.6%	19.0%	nt	-24.2%	nt
O=C(NNC(=S)NCc1ccccc1)c1cccc([N+](=O)[O-])c1	-42.4%	-20.4%	20.0%	10.2%	-28.2%	-13.2%
Cc1cc(-c2onc3ccc(Cl)cc23)ccc1O	39.8µM*	-1.6%	45.1%	-39.0%	21.1%	nt
COc1ccc2nc(-c3ccc(N(C)C)cc3)sc2c1	nt	nt	nt	-26.2%	-9.7%	nt
Cc1cc(C)c(CSc2ncc(-c3ccc([N+](=O)[O-])cc3)[nH]2)c(C)c1	?	10µM*	?	26.1%	?	-25.4%
c1coc(-c2nc3ccccn3c2Nc2ccc3c(c2)OCCO3)c1	12.6µM*	44.7µM*	?	nt	56.2µM*	nt
O=S(=O)(Nc1ccccc1)c1cccc2nonc12	?	-37.2%	11.3%	5.8%	-15.6%	nt
CC(=O)c1cccc(Oc2cc(NN3CCCCC3)c([N+](=O)[O-])cc2[N+](=O)[O-])c1	50.1µM*	?	-12.0%	18.1%	?	-24.6%
Cc1cccc(N(Cc2cc3ccccc3[nH]c2=O)C(=O)c2ccco2)c1C	3.4%[12.7 µM]	-6.5%	19.1%	79.4µM*	-10.3%	8.3%
O=C(CSc1nnc(-c2ccccc2)n1-c1ccccc1)NCc1ccco1	?	-29.0%	5.3%	14.8%	-17.8%	nt
COc1cccc(NC(=O)COC(=O)CCS(=O)(=O)c2ccc(C)cc2)c1	-3.8%	-15.3%	15.5%	4.5%	-12.0%	-3.0%
O=C(OCC#CCSc1nnc(-c2cccc3ccccc23)o1)c1sc2ccccc2c1Cl	nt	nt	nt	nt	2.7%	nt
Cc1cc(C)cc(-n2ccn(CC(=O)Nc3ccccc3F)c(=O)c2=O)c1	?	-9.9%	30.1%	nt	-15.5%	nt
N#Cc1nc(-c2cccs2)oc1NCC1CCCO1 (stereo not drawn)	20.5%[12.7 µM]	1.2%	21.8%	12.6%	-13.8%	6.6%
COC(=O)c1ccccc1NC(=O)CSc1n[nH]c(-c2ccco2)n1	-10.2%	-0.7%	-12.7%	-9.8%	-26.4%	nt
Cc1ccc(NC(=O)CSc2nnc(CSc3nc(C)cc(C)n3)n2Cc2ccco2)c(C)c1	?	-3.3%	11.1%	?	-18.0%	-6.9%
COc1ccc(CCC(=O)Nc2nc(-c3ccncc3)cs2)cc1	8.91µM*	-6.6%	nt	-17.3%	nt	26.3%
Cc1[nH]c2ccccc2c1/C=N/n1cnnc1	8.2%[59 µM]	13.5%	-7.9%	0.8%	-2.7%[11.4 µM]	4.9%
NNc1nc(Nc2ccccc2)nc(N2CCCCC2)n1	-6.8%	79.4µM*	18.5%	8.5%	?	nt
SMILES	G9a inh	BAZ2B inh	HP1b binding inh	Sfp inh	JMJD2A Tudor	L3MBTL1 block
CCOC(=O)c1ccc(NC(=O)c2nn(C)c3c2COc2ccccc2-3)cc1	14.1µM*	?	16.6%	nt	?	nt
Cc1ccc(N2C(=O)CC(N(O)C3CC(=O)N(c4ccc(C)cc4)C3=O)C2=O)cc1 (stereo not drawn)	?	-18.4%	8.8%	17.1%	-34.3%	-3.6%
CCN1CCN(C2=NC(=O)/C(=C/c3ccc(C)o3)S2)CC1	31.6µM*	?	-16.3%	15.8µM*	-30.5%	0.7%
COc1ccc(CCN2C(=S)N(C)C(=O)C2CC(=O)Nc2ccc(F)cc2)cc1 (stereo not drawn)	-2.9%	1.1%	7.8%	-2.8%	-8.2%	0.7%
CCOc1cc(/C=C2/NC(=O)N(CC(=O)Nc3cccc(C)c3)C2=O)ccc1O	1.6%[59 µM]	-5.3%	7.3%	11.9%	-5.6%	-0.8%
CCOC(=O)CSc1nc2c(c(=O)[nH]c(=O)n2C)n1Cc1ccccc1	-13.2%	-2.9%	18.2%	11.6%	-15.0%	-4.0%
Cn1c(=O)c2c(ncn2CC(=O)N/N=C/C=C\c2ccccc2[N+](=O)[O-])n(C)c1=O	1.1%	-8.7%	23.1%	15.6%	-7.7%	5.3%
COc1ccccc1/C=C/C=N/NC(=O)c1ccccn1	8.4%	?	35.9%	-14.7%	-15.6%	?
S=c1[nH]nc(Cc2c[nH]c3ccccc23)o1	1.58µM*	-3.8%	13.3%	-9.6%	79.4µM*	8.3%
COc1ccc(CNC(=O)C2Cc3cc(S(=O)(=O)N4CCCC4)ccc3N2C(C)=O)c(OC)c1 (stereo not drawn)	22.4µM*	?	42.1%	9.5%	-22.9%	nt
CC(C)n1cc(/C=C2/SC(=O)N(CC(=O)N3CCCC3)C2=O)c2ccccc21	-39.5%[59 µM]	23.5%	32.8%	6.0%	?	29.7%
CC(O)CNCCCOc1ccccc1OCc1ccccc1 (stereo not drawn)	12.6µM*	50.1µM*	-31.7%	-12.6%	3.16µM*	4.4%
Oc1ccc(N2CCN(Cc3ccc(OCCCN4CCCCC4)cc3)CC2)cc1	10µM*	10µM*	39.8µM*	?	50.1µM*	-12.3%
